# Compounds with a hit are over-represented: about 3.5% of the library has one in this group of screens.
# GPR151 activ = human GPR151 activation. PathHunter beta-arrestin GPR151 cells, luminescence. activation, % at 11.2 µM. hit rate 1% among 650,000; in the data active = activation above about 4.9%;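 note: 0% = median of compound wells and 100% = cells with positive control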
# Target sequence (Q8TDV0 whole entry, looked up): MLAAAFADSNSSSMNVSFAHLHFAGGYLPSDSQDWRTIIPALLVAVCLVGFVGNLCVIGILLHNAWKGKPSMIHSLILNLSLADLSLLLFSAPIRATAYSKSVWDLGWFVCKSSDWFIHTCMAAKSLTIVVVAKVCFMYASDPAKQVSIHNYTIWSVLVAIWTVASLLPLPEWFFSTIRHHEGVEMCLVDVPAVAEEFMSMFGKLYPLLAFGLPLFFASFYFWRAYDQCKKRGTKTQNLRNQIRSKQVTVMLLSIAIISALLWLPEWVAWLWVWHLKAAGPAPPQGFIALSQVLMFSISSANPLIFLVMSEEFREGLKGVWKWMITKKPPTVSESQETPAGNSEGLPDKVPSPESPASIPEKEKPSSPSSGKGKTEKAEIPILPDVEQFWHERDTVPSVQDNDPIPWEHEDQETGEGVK
# TEAD-YAP inh = TEAD-YAP interaction inhibition; hit rate 1.4% among 640,000; inhibition, % at 9.12 µM; AID 1259422; HEK-TIYL cells, TEAD-Gal4/YAP UAS-luciferase luminescence; in the data active = inhibition above about 32%;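 note: 0% = median of test compound wells and 100% = reference inhibitor wells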
# MITF inh = inhibitors of human MITF; O75030; AlphaScreen MITF homodimerization, bead proximity signal; inhibition, % at 2.6 µM; hit rate 0.91% among 650,000; AID 1259374; in the data active = inhibition above about 50%;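 note: 0% = vehicle wells with protein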
# FBW7 activator = activators of human E3 ligase FBW7 | Q969H0 | AlphaScreen FBW7–phospho-cyclin E peptide binding, activator screen | normalized activity (activation), % at 26.1 µM | hit rate 0.13% among 650,000; in the data active = normalized activity above about 1.9%;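 note: purified mutant Fbw7 with reduced substrate affinity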
# GPR151 confirm = confirmation of human GPR151 activators; GPR151 PathHunter beta-arrestin cells, luminescence, 90 min; % of EA-reagent control over plate median; activation, % at 11.2 µM; shares compounds with GPR151 activ; 6,700 tested, under 10 active;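 active = mean percent activation across replicates above the confirmation screen cutoff of 4.91%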
# GPR119 ag = GPR119 activation, counter-screen for GPR151 activators | shares compounds with GPR151 activ | GPR119 PathHunter beta-arrestin cells, luminescence, 90 min; 0 = compound-well median, 100 = enzyme-acceptor control | activation, % at 11.2 µM | hit rate 0.3% among 6,700 | AID 1508611;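 active = mean percent activation in the counterscreen above 29.09%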;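 note: counterscreen on off-target GPR119 to flag nonselective hits from the GPR151 activator screen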
# * marks the source's active call; other numbers are inactive results; . = no result shown; ! = a repeat was not active.
SMILES,GPR151 activ,TEAD-YAP inh,MITF inh,FBW7 activator,GPR151 confirm,GPR119 ag
CN(C)CCN1C(=O)C(CC(=O)Nc2cccc([N+](=O)[O-])c2)SC1=Nc1ccccc1 (stereo not drawn),5.2*,-12.9,5.8,0.2,0.8,16.8
CCCC/C=C\c1cnc2c(NCCOC)nccn12,-1.1,-0.9,-5.2,0.0,.,.
CC(C)(C)C(=O)NC(=O)Nc1ncc(S(C)(=O)=O)c(-c2ccc(C(F)(F)F)cc2)n1,8.0*,-0.7,-2.7,-0.1,-0.7,-5.3
COc1ccc2cc(CN(CCCO)C(=O)c3ccc(C)cc3)c(=O)[nH]c2c1,5.5*,-4.3,4.3,0.0,1.4,6.1
CCCCC(c1nnnn1Cc1ccco1)N1CCN(C(=O)c2ccco2)CC1 (stereo not drawn),20.0*,-0.3,4.3,0.2,0.3,4.0
O=C(NCc1cccnc1)C(=O)N/N=C/c1cccc([N+](=O)[O-])c1,0.9,-3.6,0.8,-0.1,.,.
Nc1cccc(C(=O)OCC(=O)NC2CCCc3ccccc32)c1 (stereo not drawn),5.2*,9.2,3.9,0.1,-0.8,-2.5
Cc1cccc(NS(=O)(=O)c2cn(C)c(=O)n(C)c2=O)c1,5.9*,-5.8,-4.3,-0.2,0.8,11.8
O=C1CCC(C(=O)Nc2cc(F)cc(F)c2)=NN1,6.4*,8.6,-3.1,0.0,1.0,6.0
Oc1oc(-c2ccccc2Br)nc1C=Nc1ccc(I)cc1,9.3*,-0.6,5.9,0.0,0.3,1.7
Cc1cc(Cl)c(S(=O)(=O)N(C)c2ccccc2C(=O)O)cc1OCC(N)=O,0.7,7.1,13.0,0.1,.,.
CCOC(=O)c1ccc(NC(=S)Nc2ccccn2)cc1,5.0*!,-42.6,16.4,0.1,0.8,14.9
Cc1cnn(C(=S)NCc2ccco2)c1,5.1*,-1.7,7.7,-0.4,0.0,-7.4
CCN1/C(=C/c2ccc3cc(OC)ccc3[n+]2CC)Sc2cc(C)c(C)cc21,10.6*,66.7*,4.4,-1.5,1.5,11.3
CCOc1c(S(=O)(=O)NCc2ccco2)ccc(Cl)c1Cl,6.3*,4.6,13.1,0.0,-1.7,-15.4
CCc1[nH]nc2c1C(c1cc(OC)c(O)c(OC)c1)C(C#N)=C(N)O2 (stereo not drawn),2.2,-0.8,8.9,0.1,.,.
Cc1ccc(CNC(=O)c2cc3c(s2)CS(=O)(=O)C3)cc1,5.7*,-14.5,-5.8,0.0,0.5,10.2
CCOc1ccc(S(=O)(=O)N(CC(=O)NCCSc2ccccc2)c2ccccc2)cc1,5.7*,7.2,2.8,-0.1,1.9,20.8
Cc1ccc(S(=O)(=O)OC2COC(c3ccccc3)OC2)cc1 (stereo not drawn),0.5,7.1,11.9,0.0,.,.
CCN1CCc2c(sc(NC(=O)c3ccc(S(=O)(=O)N(CC)CC)cc3)c2C(=O)OC)C1,0.0,-9.2,5.7,0.1,.,.
CN(C)S(=O)(=O)c1ccc(C(=O)OCCCC(=O)c2ccc(F)cc2)cc1,10.5*,-4.5,9.6,0.3,0.7,15.0
CC(C)c1cc(C(C)C)c(S(=O)(=O)N2CCc3ccccc3C2)c(C(C)C)c1,0.6,5.6,12.0,-0.1,.,.
NC(=O)C(=O)N/N=C1\CCc2ccccc21,-0.1,-1.8,5.1,0.1,.,.
O=C(NC(Nc1cc(Cl)ccc1Cl)C(=O)c1ccccc1)c1ccco1 (stereo not drawn),-0.4,-5.8,2.0,0.1,.,.
CN(C)c1ccc(CN2CCN(c3ncccn3)CC2)cc1,-1.8,2.1,34.0,-0.1,.,.
COc1cc(NC(=O)Cc2ccc(Cl)cc2)c(OC)cc1Cl,-0.4,2.8,49.8,0.2,.,.
Nc1c2c(nc3c1CCC3)CCCC2,5.0*,-3.0,19.3,0.3,-0.2,-0.6
CCOc1ccc(NC(=O)CNC(=O)c2ccc(C)cc2)cc1,1.5,1.9,10.3,0.1,.,.
O=C(NCc1nccs1)C1CC(CCc2ccccc2)=NO1 (stereo not drawn),-0.8,-2.1,-7.5,0.1,.,.
O=C(COc1ccccc1)NC(=S)Nc1ccc(Cl)cn1,3.0,-3.3,9.2,-0.2,.,.

# Compound activity deposited in PubChem BioAssay by The Scripps Research Institute Molecular Screening Center.
